Shiga toxin inh – Shiga toxin inhibition; Vero cells, Shiga toxin protein synthesis inhibition reporter; inhibition, % at 38.7 µM; 290,000 compounds, 9.2% hits; AID 2315; in the data active = inhibition mostly above about 28%, no sharp cut-off; inactive = mostly below about 43%
CHX counter – counter-screen for Shiga toxin inhibitors: cycloheximide protein synthesis inhibition. AID 2314. cell reporter, cycloheximide protein synthesis inhibition counterscreen. max response, %. 300,000 compounds, 12% hits; in the data active = max response mostly above about 13%, no sharp cut-off; inactive = mostly below about 14%; also: read at 38.3 µM for the half of the compounds with a filed dose
Pf growth 96h – P. falciparum growth inhibition at 96 hour, primary screen for plastid delayed-death inhibitors; P. falciparum luciferase reporter growth, 96 h; Potency, µM (top dose mostly 28.7 µM), actives largely listed as inhibitors; 320,000 compounds, 6.9% hits; AID 504834
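Erythrocytes infected with luciferase-expressing P. falciparum were dispensed at 2% hematocrit and 0.05% parasitemia (final), then incubated with compounds 96 hours at 37 C in 5% CO2. Luminescence after detection reagent addition reported growth.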
Pf growth 48h – inhibits P. falciparum growth in the first generation, 48 h. P. falciparum luciferase growth in erythrocytes, 48 h. 310,000 compounds, 5.9% hits. Potency, µM (series often up to 28.7 µM), usual class: inhibitors
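Parasite viability was followed by luminescence of a genomically integrated firefly luciferase. Cultures held 0.1% parasitemia at 2% hematocrit (final), incubated under 5% CO2 at 37 C.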
NS1 function inh – blocks influenza NS1 protein function | Potency, µM (top dose mostly 46.1 µM) | 270,000 compounds, 0.4% hits | AID 2326; calls by dose curve; also: actives are rising curves; nearly all actives have a fitted effect of over 50% in size
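A cell-based growth assay was used: compounds that relieve NS1-induced slow growth of budding yeast raise OD600. Assay medium was yeast nitrogen base with ammonium sulphate and -URA supplement, pH 6.0, with 2% galactose.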
Sm TGR block – inhibitors of Schistosoma mansoni thioredoxin glutathione reductase; Q962Y6; purified TGR, DTNB reduction, TNB absorbance 405 nm; Potency, µM (highest dose often 114 µM), most hits filed as inhibitors; 360,000 compounds, 3% hits; AID 485364; also: nearly all actives have a fitted effect of over 60% in size
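TGR 20 nM + NADPH 100 uM (dispensed conc.), cpd preinc 15 min RT; start with NADPH (500 uM addition) then DTNB (15 mM addition). Kinetic TNB absorbance, 405 nm filter. Four-parameter Hill fit across titration.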
Large screens that a line does not name were inactive. Sampled rows, rich in hits. Any-hit rate of the full collection: about 21%. Unless noted, calls follow the shape of the dose curve; as a rule, active = well fitted curve in the direction sought with a large enough effect; inconclusive = small, poorly fitted or top-dose-only effect, or another doubt; inactive = no such curve, though single readings can be large; an effect the other way counts as inactive or inconclusive.

COc1ccc(CCNC(=O)c2nonc2N)cc1OC	Pf growth 96h 4.1µM
CN1C(=O)C(O)(CC(=O)c2ccccc2O)c2cc(Br)ccc21 (stereo not given)	Pf growth 96h 1.2µM, Pf growth 48h inconclusive
Cc1cccn2c(=O)c(C=C(C#N)C#N)c(N3CCN(C)CC3)nc12	Pf growth 96h 7.38µM
O=C(c1cccs1)c1cn(CCOc2ccc(F)cc2)c2ccccc12	none (no result: Shiga toxin inh, CHX counter, Pf growth 96h, Pf growth 48h, NS1 function inh)
CCCCCCCCCCCC(CC1OC(=O)C1CCCCCC)OC(=O)C(CC(C)C)NC=O (stereo not given)	Pf growth 96h 1.5µM, Pf growth 48h 1.1µM (no result: Shiga toxin inh, CHX counter, NS1 function inh, Sm TGR block)
O=C(COC(=O)/C=C/c1ccccc1)NCc1ccccc1Cl	none (no result: NS1 function inh)
O=C(O)c1ccccc1C(=O)NCC(O)COc1ccc(Cl)cc1 (stereo not given)	Shiga toxin inh 55, CHX counter 38
CCn1c(=O)c(C(=O)CN2CCN(S(=O)(=O)c3cc(C)ccc3C)CC2)c(N)n(Cc2ccccc2)c1=O	Pf growth 96h 13µM, Pf growth 48h inconclusive
CN(C)/C=C(\C#N)C(=O)Nc1ccc(F)c(Cl)c1	Shiga toxin inh 52, CHX counter 24
CO/N=C/C(c1ccc(Cl)nc1)S(=O)(=O)c1ccccc1 (stereo not given)	Sm TGR block 22µM
CCN(CC)c1ccc(/C=N/NS(=O)(=O)c2ccc(C)c([N+](=O)[O-])c2)cc1	none
CC(C)Oc1ccc(CNC(=O)c2ccc3c(c2)N(C)CCS3)cc1	Shiga toxin inh 54, CHX counter 35
COc1ccc2c(c1OC)C(=O)OC2Nc1nc2ccccc2s1 (stereo not given)	none
CCC(=O)N(CCc1ccc(OC)c(OC)c1)Cc1cc2ccc(C)cc2n2nnnc12	Pf growth 96h inconclusive (no result: Sm TGR block)
Cc1ccccc1NC(=O)CSc1nnc(NC(=O)C2CC2)s1	none
Cc1oc(-c2ccccc2F)nc1CS(=O)(=O)CC(=O)N1CCN(Cc2ccccc2)CC1	Pf growth 96h inconclusive, Sm TGR block 13µM
O=C(NCc1nnc(SCC(=O)N2CCOCC2)o1)c1ccccc1F	none (no result: NS1 function inh)
O=c1c(N2CCCCC2)csc2ccc(F)cc12	none (no result: Shiga toxin inh, CHX counter, Pf growth 96h, Pf growth 48h, NS1 function inh)
CCN(CC(=O)NCc1ccc(Cl)cc1)C(=O)CSCC(=O)Nc1ccc(OC)cc1	Pf growth 48h inconclusive (no result: Shiga toxin inh, CHX counter, NS1 function inh)
Cc1ccc(C(=O)Nc2ccc3[nH]c(=O)[nH]c3c2)c(C)c1	none (no result: NS1 function inh)
N#Cc1ccsc1NC(=O)COC(=O)c1cc2ccccc2cc1O	Shiga toxin inh 84, CHX counter 31
O=C(O)c1nn(Cc2ncc(-c3cccc(Cl)c3)o2)c(=O)c2ccccc12	none
CCCC(c1nnnn1CC1CCCO1)N1CCN(c2nc3ccccc3s2)CC1 (stereo not given)	Pf growth 48h 12µM
Cc1ccc(CNS(=O)(=O)c2cnc(N)nc2)cc1	none (no result: Shiga toxin inh, CHX counter, Pf growth 96h, Pf growth 48h, NS1 function inh)
COc1ccc(-c2noc(N3CCCC(C(=O)Nc4ccccc4F)C3)n2)cc1 (stereo not given)	Pf growth 96h 10.4µM
Cc1ccc(C2=NOC(=O)/C2=C\C=C\c2ccccc2)cc1	Pf growth 96h 2.94µM, Sm TGR block inconclusive
O=C(O)c1cc(-c2ccc(Cl)c(Cl)c2)n(-c2ccccc2)n1	none
Cc1cc(C)c2c(NC(=S)NC(=O)c3ccccc3)n[nH]c2n1	none
O=C(O)c1ccccc1-c1c2cc(Br)c(=O)cc-2oc2[c]([Hg])c(O)c(Br)cc12	Pf growth 96h 6.42µM, Pf growth 48h inconclusive (no result: Shiga toxin inh, CHX counter, NS1 function inh, Sm TGR block)
Cc1ccc(C)c(S(=O)(=O)N2CCN(C(C)C(=O)Nc3ccccc3-c3ccccc3)CC2)c1 (stereo not given)	Pf growth 96h 4.1µM, Pf growth 48h 9.3µM
Cc1ccc(-c2cn3cccnc3n2)cc1	Shiga toxin inh 71, CHX counter 28, Pf growth 96h inconclusive (no result: NS1 function inh)
COc1ccc(CNC(=O)C(CC(C)C)NS(=O)(=O)c2ccc3c(c2)CCN3C(C)=O)cc1 (stereo not given)	none (no result: Shiga toxin inh, CHX counter, Pf growth 96h, Pf growth 48h, NS1 function inh)
COc1ccccc1CNCC(=O)Nc1ccc(N(C)C)cc1	Shiga toxin inh 111, CHX counter 50, Sm TGR block inconclusive
Cc1cccc(OCC(=O)N/N=C/c2sc(=O)n(Cc3cccc(C(=O)O)c3)c2Cl)c1	Pf growth 96h inconclusive, Sm TGR block 25.1µM
O=C(NCc1ccccc1)NC(=O)c1ccccc1F	Shiga toxin inh 32.8, CHX counter 27.5, Pf growth 96h inconclusive
CC(C)(C)C1CCc2onc(C(=O)Nc3cccnc3)c2C1 (stereo not given)	Pf growth 48h inconclusive
CCOc1ccc(C(=O)NC2=NCCS2)cc1	Shiga toxin inh 82.9, CHX counter 27.5
CN(C)S(=O)(=O)c1ccc(NC(=O)C2COc3ccccc3O2)cc1 (stereo not given)	CHX counter 11, Pf growth 96h inconclusive
COCCCNC(=O)C1CC(=O)N(C2CCCC2)C1 (stereo not given)	Pf growth 96h 10.4µM
Cc1csc(NC(=O)CSc2nc3sc(C)c(C)c3c(=O)[nH]2)n1	none
O=C(CCc1ccccc1)NCCc1nc2ccccc2[nH]1	none
O=C(NC1CCCC1)C(c1cc2c(cc1[N+](=O)[O-])OCO2)N1CCCC1 (stereo not given)	Shiga toxin inh 66, CHX counter 18
COc1ccc(CNC(=O)c2ccc3c(c2)N(C)CCS3)cc1	CHX counter active, Pf growth 96h inconclusive
C#CCOCCOCCOCCNc1nc(N2CCOCC2)nc(N2CCN(C(=O)[C@H]([C@@H](C)CC)n3cc(CCCN=C(N)N)nn3)CC2)n1	Pf growth 96h inconclusive
Cc1cc(-c2nnc(SCC(=O)Nc3ccccc3C(F)(F)F)o2)c(C)n1-c1ccccc1	CHX counter 40 (no result: Pf growth 96h)
Cc1cc(C(=O)N/N=C/c2ccc(Br)o2)n[nH]1	none
Cn1nc(C(=O)N2CCN(c3ccc([N+](=O)[O-])cc3)CC2)c2c1-c1ccccc1S(=O)(=O)C2	none
Cc1ccc(-c2nn3c(C)nnc3s2)cc1NCc1c(F)cccc1Cl	Pf growth 48h inconclusive
O=C(CSc1nc2ccccc2nc1Cc1ccccc1)N1CCc2ccccc21	none (no result: Shiga toxin inh, CHX counter, Pf growth 96h, Pf growth 48h, NS1 function inh)
C=CCN(CC=C)C(=O)Nc1ccc2nc(C)sc2c1	Pf growth 96h inconclusive
Cn1c(CN2CCCC2)nc2cc(NC(=O)c3ccc(Cl)cc3)ccc21	Shiga toxin inh 42, CHX counter 35, Pf growth 48h inconclusive (no result: NS1 function inh)
COc1cc(Nc2cc(C)nc3nc(C)nn23)cc(OC)c1OC	Pf growth 48h 9.28µM
CC(=O)c1cccc(N(C(=O)CS(=O)CC(=O)Nc2ccc(F)cc2)C(C(=O)NC2CCCCC2)c2ccc(C)o2)c1 (stereo not given)	Pf growth 96h 4.15µM, Pf growth 48h inconclusive
COc1ccccc1OCc1ccc(C(=O)N2CCN(C(=O)c3ccco3)CC2)cc1	Sm TGR block inconclusive (no result: Pf growth 48h)
CCCCCOC(=O)Cc1c(O)c2ccccc2n(C)c1=O	Sm TGR block 4µM
O=C(NCc1ccco1)c1ccc(-c2ccc(Cl)cc2)o1	Shiga toxin inh 78.1, CHX counter 36.9 (no result: NS1 function inh)
COc1ccccc1N1CCN(C2CCCN(C(=O)c3cccc(-c4ccco4)c3)C2)CC1 (stereo not given)	Pf growth 48h inconclusive
O=C(CCn1c(=O)c2sccc2n(CC(=O)Nc2ccccc2)c1=O)NCc1ccccc1Cl	none (no result: Shiga toxin inh, CHX counter, Pf growth 96h, Pf growth 48h, NS1 function inh)
C=CCOC(=O)C1=C[C@@H](c2ccc(C(F)(F)F)cc2)[C@H](CCCO)[C@@H](OCC)O1	Pf growth 96h 2.08µM, Pf growth 48h 1.17µM
c1ccc(Cn2cnc3ccccc32)cc1	Pf growth 96h 8.3µM
CC(=O)N1N=C(c2ccco2)CC1c1cccs1 (stereo not given)	Sm TGR block 45µM
